This note sets out measurements from PubChem BioAssay (EPA / NIEHS).

Where “and” joins values, the source holds several entries; their conditions need not be identical. Equal values may be shown once. Where a structure was tested more than once in an assay, its records may differ in their call. Calls of active or inactive are those of the source. The calls were made as follows: active = hit-call score of the fitted dose curve at least 0.9, where 1 is the maximum; inactive = score below 0.9.

Assay [1] has as its target Bile acid receptor (Homo sapiens) (UniProt Q96RI1). Kind of assay: ATG_IR1_CIS: Attagene CIS-FACTORIAL HepG2 Assay for human Nuclear Receptor Subfamily 1 Group H Member 4 (NR1H4), IR1 submotif (AID 2282946). The conditions noted are these: IR1 reporter transcription, actives raise or lower the signal. A digest of the protocol: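 Readout: reporter transcript levels by RT-PCR with fluorescent capillary electrophoresis, from HepG2 cells transiently transfected with multiplexed cis-regulated reporters and dosed 24 h. Gain- or loss-of-signal fitted versus DMSO negative control.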

Assay [2] is described as follows: ATG_GRE_CIS: Attagene CIS-FACTORIAL HepG2 Assay for human Glucocorticoid Response Elements (GRE) (AID 2282947). The conditions noted are these: HepG2 GRE cis-reporter, Attagene multiplex mRNA; actives raise or lower the signal. Put shortly: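 Cells (HepG2) bearing transfected cis-promoter reporter transcription units were treated with chemical for 24 hours. Reporter mRNA was measured via RT-PCR with capillary electrophoresis, and activity was fitted in both directions relative to DMSO.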

Assay [3] in a line: ATG_ISRE_CIS: Attagene CIS-FACTORIAL HepG2 Assay for human Interferon Regulatory Factor 1 (IRF1) binding to an Interferon-Stimulated Response Element (ISRE) (AID 2282948). The conditions noted are these: HepG2 ISRE cis-reporter (Attagene), mRNA transcription readout; actives raise or lower the signal. Put shortly: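 Multiplexed mRNA reporter readout in human liver HepG2 cells: cis-element-driven reporters transfected, compound added for 24 h, transcripts amplified, fluorescently labelled and sized by capillary electrophoresis; curve fitting bidirectional against DMSO.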

Assay [4] can be described thus: ATG_M_32_CIS: Attagene CIS-FACTORIAL HepG2 Assay for M32 Transcription Factor (Internal Marker) (AID 2282949).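 Also: background control marker of the multiplexed CIS panel rather than a real target.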 The conditions noted are these: HepG2 Attagene cis-factorial M32 reporter, mRNA; actives raise or lower the signal. Put shortly:
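HepG2 human liver cells transiently transfected with cis-promoter-driven multiple reporter transcription units, dosed 24 h. Reporter mRNA quantified by RT-PCR, FAM-labelled primer extension, HpaI digest and capillary electrophoresis; bidirectional fit versus DMSO baseline.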

A short description of assay [5]: ATG_M_06_CIS: Attagene CIS-FACTORIAL HepG2 Assay for M06 Transcription Factor (Internal Marker) (AID 2282950). The conditions noted are these: HepG2 Attagene CIS-FACTORIAL M06 internal marker reporter; actives raise or lower the signal. Put shortly:
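Fluorescence-labelled RT-PCR products from cis-promoter reporter units, cut with HpaI and resolved by capillary electrophoresis, give the signal. Cells are human HepG2, dosed for 24 h. Serves as background control, fitted relative to DMSO.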

Assay [6] addresses Hepatocyte nuclear factor 6 (Homo sapiens) (UniProt Q9UBC0). The assay is described as follows: ATG_HNF6_CIS: Attagene CIS-FACTORIAL HepG2 Assay for human Hepatocyte Nuclear Factor 6 (HNF6) (AID 2282952). The following applies: HepG2 Attagene cis-factorial HNF6 reporter transcription; actives raise or lower the signal. A digest of the protocol: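 Twenty-four-hour chemical treatment of reporter-transfected HepG2 cells precedes RNA isolation, DNase-treated reverse transcription and PCR of reporter sequences. Labelled fragments are sized by capillary electrophoresis and fitted bidirectionally versus DMSO.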

The target in assay [7] is Heat shock factor protein 1 (Homo sapiens) (UniProt Q00613). Kind of assay: ATG_HSE_CIS: Attagene CIS-FACTORIAL HepG2 Assay for human Heat Shock Transcription Factor 1 (HSE) (AID 2282953). The following applies: HepG2 HSE cis-reporter, Attagene RNA transcription; actives raise or lower the signal. Put shortly:
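After a 24 h incubation with test chemical, transfected HepG2 cells were harvested for RNA; reporter transcripts were measured by RT-PCR and capillary electrophoresis. Values reflect gain or loss of signal relative to DMSO.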

Assay [8] in a line: ATG_MRE_CIS: Attagene CIS-FACTORIAL HepG2 Assay for human Metal Responsive Element (MRE) (AID 2282954). The following applies: HepG2 MRE cis-reporter transcription, Attagene multiplex; actives raise or lower the signal. A digest of the protocol: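 Cells were transfected with cis-promoter reporter transcription units, then dosed for 24 h. RNA was reverse-transcribed, amplified, fluorescently labelled and resolved by capillary electrophoresis, and activity was fitted in both directions relative to DMSO.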

Assay [9] in a line: ATG_PBREM_CIS: Attagene CIS-FACTORIAL HepG2 Assay for human Phenobarbital-responsive Enhancer Module (PBREM) (AID 2282955). The following applies: HepG2 PBREM cis-reporter, Attagene multiplexed transcription; actives raise or lower the signal. Put shortly: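 Fluorescence of labelled reporter cDNA fragments, resolved by capillary electrophoresis, gives mRNA induction in transfected HepG2 cells treated for 24 h; DMSO serves as negative control and baseline.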

Assay [10] deals with Paired box protein Pax-6 (Homo sapiens) (UniProt P26367). Kind of assay: ATG_Pax6_CIS: Attagene CIS-FACTORIAL HepG2 Assay for human Paired Box 6 (PAX6) (AID 2282956). The conditions noted are these: HepG2 CIS-FACTORIAL PAX6 reporter transcription, RNA readout; actives raise or lower the signal. Put shortly:
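Fluorescent RT-PCR products separated by capillary electrophoresis report PAX6-linked promoter mRNA in HepG2 cells 24 h post-dose. Curves fitted bidirectionally, DMSO as negative control.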

Assay [11] is described as follows: ATG_PXRE_CIS: Attagene CIS-FACTORIAL HepG2 Assay for human Pregnane X Receptor Element (PXRE) (AID 2282957). The following applies: HepG2 Attagene CIS-FACTORIAL PXRE reporter, mRNA; actives raise or lower the signal. Put shortly:
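Bidirectional activity, baselined to DMSO, derived from reporter mRNA fluorescence (RT-PCR plus capillary electrophoresis) in HepG2 cells bearing cis-promoter reporter units, 24 h exposure.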

Assay [12] in a line: ATG_Sox_CIS: Attagene CIS-FACTORIAL HepG2 Assay for human SRY-box transcription factor (SOX) (AID 2282960). The conditions noted are these: HepG2 Attagene cis-factorial SOX reporter, mRNA; actives raise or lower the signal. Put shortly:
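Transient MRTU transfection of HepG2; 24 h compound incubation; TriZol RNA, oligo(dT) RT, PCR, 6-FAM primer extension, HpaI cut, CE. Bidirectional fit, DMSO = baseline.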

For assay [13], the target named is Transcription factor Sp1 (Homo sapiens) (UniProt P08047). The assay is described as follows: ATG_Sp1_CIS: Attagene CIS-FACTORIAL HepG2 Assay for human Specificity Protein 1 (Sp1) (AID 2282961). The following applies: HepG2 Sp1 cis-reporter transcription, actives raise or lower the signal. Put shortly:
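Endogenous Sp1 activity was gauged in human liver HepG2 cells bearing transfected reporter units under a cis-regulating promoter. After 24 h dosing, reporter mRNA was quantified by RT-PCR with capillary electrophoresis, and activity fitted bidirectionally versus DMSO.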

A short description of assay [14]: ATG_SREBP_CIS: Attagene CIS-FACTORIAL HepG2 Assay for human Sterol Regulatory Element Binding (SREBP) (AID 2282962). The conditions noted are these: HepG2 Attagene cis-factorial SREBP reporter, mRNA; actives raise or lower the signal. A digest of the protocol:
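Endogenous factor activity is measured in HepG2 through multiplexed reporter units under cis-element control. Following a 24 h incubation, reporter transcripts are reverse-transcribed, PCR-amplified and sized by capillary electrophoresis; activity is fitted in both directions relative to DMSO.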

The target of assay [15] is Signal transducer and activator of transcription 3 (Homo sapiens) (UniProt P40763). Kind of assay: ATG_STAT3_CIS: Attagene CIS-FACTORIAL HepG2 Assay for human Signal Transducer and Activator of Transcription 3 (STAT3) (AID 2282963). The following applies: HepG2, Attagene cis-factorial STAT3 reporter transcription; actives raise or lower the signal. Put shortly:
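HepG2, MRTU-transfected, 24 h dosing. RNA → RT → PCR → FAM label → HpaI → CE. Bidirectional fit vs DMSO.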

Assay [16] is described as follows: ATG_TA_CIS: Attagene CIS-FACTORIAL HepG2 Assay for human TA Basal Promoter (AID 2282964). The conditions noted are these: HepG2 Attagene CIS-factorial TA basal promoter reporter; actives raise or lower the signal. A digest of the protocol: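 Multiplexed mRNA reporter assay, HepG2, 24 h. Reporter cDNA amplified, 6-FAM primer-extended, HpaI-cut, CE-sized; DMSO = negative control and baseline.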

Assay [17] is described as follows: ATG_TCF_b_cat_CIS: Attagene CIS-FACTORIAL HepG2 Assay for human T-Cell-Factor with beta-catenin (TCF/b-cat) (AID 2282965). The following applies: HepG2 TCF/beta-catenin cis-reporter transcription, actives raise or lower the signal. A digest of the protocol: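 Using capillary electrophoresis as the read-out, labelled reporter cDNA fragments from transiently transfected HepG2 were sized and quantified. Exposure lasted 24 hours; activity in either direction was referenced to DMSO.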

Assay [18] is described as follows: ATG_PPRE_CIS: Attagene CIS-FACTORIAL HepG2 Assay for human Peroxisome Proliferator-activated Response Element (PPRE) (AID 2282958). The conditions noted are these: HepG2 PPRE cis-element reporter, Attagene transcription factor profiling; actives raise or lower the signal. A digest of the protocol: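 Cells are first transfected transiently with the multiplexed reporter library, then dosed for 24 h. Total RNA is reverse-transcribed, amplified, fluorescently end-labeled and HpaI-cut before capillary electrophoresis; activity is fitted bidirectionally against DMSO controls.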

Assay [19] in a line: ATG_RORE_CIS: Attagene CIS-FACTORIAL HepG2 Assay for human RAR-related Orphan Receptor Element (RORE) (AID 2282959). The conditions noted are these: HepG2 Attagene cis-factorial RORE reporter, mRNA; actives raise or lower the signal. Put shortly:
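Cells were HepG2 carrying transfected cis-regulated reporter constructs, dosed for 24 hours. Total RNA was reverse-transcribed and reporter cDNA amplified, fluorescently labeled and sized by capillary electrophoresis. Activity was fitted bidirectionally relative to DMSO.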

For assay [20], the target named is Hypoxia-inducible factor 1-alpha (Homo sapiens) (UniProt Q16665). Kind of assay: ATG_HIF1a_CIS: Attagene CIS-FACTORIAL HepG2 Assay for human Hypoxia Inducible Factor 1 (HIF1A) (AID 2282951). The conditions noted are these: HepG2 Attagene cis-factorial HIF1a reporter transcription; actives raise or lower the signal. Put shortly:
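Measures endogenous transcription-factor activity through cis-regulated reporter mRNA in HepG2. Cells dosed 24 h; transcripts quantified by RT-PCR with 6-FAM-labelled products separated by capillary electrophoresis; DMSO serves as negative control.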

Bile acid receptor (Homo sapiens), sequence (Q96RI1 whole entry, looked up): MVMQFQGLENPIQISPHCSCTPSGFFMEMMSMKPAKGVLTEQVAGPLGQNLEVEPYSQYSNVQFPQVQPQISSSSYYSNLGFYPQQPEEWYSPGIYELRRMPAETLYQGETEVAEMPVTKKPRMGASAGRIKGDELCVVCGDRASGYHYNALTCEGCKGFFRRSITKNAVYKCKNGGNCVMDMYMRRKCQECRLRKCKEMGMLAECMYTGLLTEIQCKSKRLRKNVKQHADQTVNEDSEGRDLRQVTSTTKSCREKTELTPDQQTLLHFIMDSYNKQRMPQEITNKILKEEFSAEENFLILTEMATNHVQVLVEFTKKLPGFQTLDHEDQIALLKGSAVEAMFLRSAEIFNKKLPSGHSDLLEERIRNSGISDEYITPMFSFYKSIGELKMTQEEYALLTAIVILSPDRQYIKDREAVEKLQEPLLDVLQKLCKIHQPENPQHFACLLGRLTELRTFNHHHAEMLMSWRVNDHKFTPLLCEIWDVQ
Hepatocyte nuclear factor 6 (Homo sapiens), sequence (Q9UBC0 whole entry, looked up, the tested form may be a part): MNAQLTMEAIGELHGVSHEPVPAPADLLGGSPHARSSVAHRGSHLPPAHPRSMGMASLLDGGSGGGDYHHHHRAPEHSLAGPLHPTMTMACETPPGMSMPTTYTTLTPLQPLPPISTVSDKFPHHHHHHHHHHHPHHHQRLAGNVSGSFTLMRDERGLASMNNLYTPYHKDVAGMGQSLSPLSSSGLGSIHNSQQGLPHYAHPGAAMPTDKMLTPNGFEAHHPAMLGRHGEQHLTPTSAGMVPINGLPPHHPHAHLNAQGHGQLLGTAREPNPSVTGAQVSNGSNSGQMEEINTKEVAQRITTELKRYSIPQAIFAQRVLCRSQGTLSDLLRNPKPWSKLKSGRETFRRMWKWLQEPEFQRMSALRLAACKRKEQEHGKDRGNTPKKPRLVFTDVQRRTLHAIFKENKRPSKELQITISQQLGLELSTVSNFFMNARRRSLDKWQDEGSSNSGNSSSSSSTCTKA
Heat shock factor protein 1 (Homo sapiens), sequence (Q00613 whole entry, looked up): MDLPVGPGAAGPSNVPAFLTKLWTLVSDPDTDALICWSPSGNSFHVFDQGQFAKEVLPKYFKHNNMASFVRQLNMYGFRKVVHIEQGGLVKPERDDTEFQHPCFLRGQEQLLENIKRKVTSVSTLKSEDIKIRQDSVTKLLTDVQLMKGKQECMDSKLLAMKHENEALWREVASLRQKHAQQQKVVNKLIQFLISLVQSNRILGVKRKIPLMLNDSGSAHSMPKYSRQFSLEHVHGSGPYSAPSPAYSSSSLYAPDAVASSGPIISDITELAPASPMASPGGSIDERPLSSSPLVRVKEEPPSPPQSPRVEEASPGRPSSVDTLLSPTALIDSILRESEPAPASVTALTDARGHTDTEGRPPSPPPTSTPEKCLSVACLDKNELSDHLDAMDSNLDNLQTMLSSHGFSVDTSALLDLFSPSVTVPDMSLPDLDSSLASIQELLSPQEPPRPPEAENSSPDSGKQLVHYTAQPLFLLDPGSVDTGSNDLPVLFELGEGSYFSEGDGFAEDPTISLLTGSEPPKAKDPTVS
Paired box protein Pax-6 (Homo sapiens), sequence (P26367 whole entry, looked up): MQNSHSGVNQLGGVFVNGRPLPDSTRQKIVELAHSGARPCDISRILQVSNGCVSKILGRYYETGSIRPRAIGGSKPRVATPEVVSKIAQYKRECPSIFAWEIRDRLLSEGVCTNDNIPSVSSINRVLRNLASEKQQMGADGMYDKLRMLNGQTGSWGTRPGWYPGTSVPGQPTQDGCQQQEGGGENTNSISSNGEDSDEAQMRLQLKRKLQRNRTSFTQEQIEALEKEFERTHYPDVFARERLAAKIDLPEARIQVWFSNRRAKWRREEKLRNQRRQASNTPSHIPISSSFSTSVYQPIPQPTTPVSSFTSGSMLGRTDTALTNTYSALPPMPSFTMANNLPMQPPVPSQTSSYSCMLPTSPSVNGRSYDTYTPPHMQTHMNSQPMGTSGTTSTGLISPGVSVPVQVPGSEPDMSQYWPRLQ
Signal transducer and activator of transcription 3 (Homo sapiens), sequence (P40763 whole entry, looked up): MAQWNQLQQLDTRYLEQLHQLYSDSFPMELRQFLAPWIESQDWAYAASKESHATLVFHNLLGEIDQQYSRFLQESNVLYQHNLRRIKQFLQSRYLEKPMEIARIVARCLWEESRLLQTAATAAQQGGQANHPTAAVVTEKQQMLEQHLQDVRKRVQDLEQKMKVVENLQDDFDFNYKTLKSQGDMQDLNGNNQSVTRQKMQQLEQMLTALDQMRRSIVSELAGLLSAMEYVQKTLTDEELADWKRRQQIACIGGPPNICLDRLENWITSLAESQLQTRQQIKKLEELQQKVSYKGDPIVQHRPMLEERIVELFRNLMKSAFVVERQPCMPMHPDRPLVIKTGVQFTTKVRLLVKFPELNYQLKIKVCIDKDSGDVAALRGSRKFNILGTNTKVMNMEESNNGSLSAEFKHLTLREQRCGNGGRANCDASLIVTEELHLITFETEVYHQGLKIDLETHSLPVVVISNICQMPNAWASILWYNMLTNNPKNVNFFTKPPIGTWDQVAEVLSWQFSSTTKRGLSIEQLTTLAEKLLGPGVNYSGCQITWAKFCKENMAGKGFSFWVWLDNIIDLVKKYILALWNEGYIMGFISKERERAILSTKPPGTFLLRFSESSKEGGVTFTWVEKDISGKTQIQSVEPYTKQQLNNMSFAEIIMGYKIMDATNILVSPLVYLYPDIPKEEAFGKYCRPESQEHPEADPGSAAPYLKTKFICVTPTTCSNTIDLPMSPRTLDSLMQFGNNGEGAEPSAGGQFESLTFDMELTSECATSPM
Transcription factor Sp1 (Homo sapiens), sequence (P08047 whole entry, looked up): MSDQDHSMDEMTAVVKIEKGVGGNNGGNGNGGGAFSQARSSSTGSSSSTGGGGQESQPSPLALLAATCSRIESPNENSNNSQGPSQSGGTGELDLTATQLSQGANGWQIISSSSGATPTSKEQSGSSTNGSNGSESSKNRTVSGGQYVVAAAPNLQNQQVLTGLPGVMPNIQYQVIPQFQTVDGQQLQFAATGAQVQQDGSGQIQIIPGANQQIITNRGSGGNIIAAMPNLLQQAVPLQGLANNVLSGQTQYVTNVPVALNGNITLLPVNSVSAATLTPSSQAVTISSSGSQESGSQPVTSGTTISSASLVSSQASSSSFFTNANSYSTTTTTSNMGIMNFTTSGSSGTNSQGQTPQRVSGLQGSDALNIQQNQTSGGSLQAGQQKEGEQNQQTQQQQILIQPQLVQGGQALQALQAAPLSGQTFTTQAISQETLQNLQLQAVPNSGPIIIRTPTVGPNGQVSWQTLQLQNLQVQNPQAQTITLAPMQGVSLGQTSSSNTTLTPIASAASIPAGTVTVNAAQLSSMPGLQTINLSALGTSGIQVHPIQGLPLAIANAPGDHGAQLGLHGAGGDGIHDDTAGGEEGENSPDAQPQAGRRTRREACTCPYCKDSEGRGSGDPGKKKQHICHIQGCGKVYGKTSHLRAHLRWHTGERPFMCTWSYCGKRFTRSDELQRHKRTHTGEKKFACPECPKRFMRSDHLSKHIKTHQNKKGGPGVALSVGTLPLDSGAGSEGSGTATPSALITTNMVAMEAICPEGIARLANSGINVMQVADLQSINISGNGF
Hypoxia-inducible factor 1-alpha (Homo sapiens), sequence (Q16665 whole entry, looked up): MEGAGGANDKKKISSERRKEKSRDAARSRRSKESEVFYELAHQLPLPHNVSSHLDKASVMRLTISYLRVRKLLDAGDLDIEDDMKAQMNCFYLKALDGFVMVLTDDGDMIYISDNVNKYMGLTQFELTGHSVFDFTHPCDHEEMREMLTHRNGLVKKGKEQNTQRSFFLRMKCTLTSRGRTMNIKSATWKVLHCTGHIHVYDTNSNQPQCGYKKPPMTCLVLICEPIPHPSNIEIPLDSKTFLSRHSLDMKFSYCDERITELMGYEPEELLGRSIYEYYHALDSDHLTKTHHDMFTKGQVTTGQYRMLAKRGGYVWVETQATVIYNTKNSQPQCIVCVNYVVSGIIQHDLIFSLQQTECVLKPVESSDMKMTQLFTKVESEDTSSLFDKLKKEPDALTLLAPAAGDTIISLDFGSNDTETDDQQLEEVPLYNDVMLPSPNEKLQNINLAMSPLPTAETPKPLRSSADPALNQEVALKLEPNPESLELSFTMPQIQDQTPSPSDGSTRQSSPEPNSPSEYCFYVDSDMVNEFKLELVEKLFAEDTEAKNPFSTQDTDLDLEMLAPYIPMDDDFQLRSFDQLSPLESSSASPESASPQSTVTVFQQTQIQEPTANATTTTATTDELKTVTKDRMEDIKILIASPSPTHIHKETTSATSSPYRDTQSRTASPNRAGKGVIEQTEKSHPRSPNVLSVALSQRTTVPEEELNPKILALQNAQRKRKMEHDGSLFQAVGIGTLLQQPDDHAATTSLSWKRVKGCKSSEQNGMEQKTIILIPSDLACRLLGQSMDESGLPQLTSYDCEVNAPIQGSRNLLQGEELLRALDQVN

In general, AC50 refers to the midpoint of the concentration-response curve, whichever way the signal moves. As for `O=C(O)Cn1c(=O)n(Cc2ccc(Br)cc2F)c(=O)c2ccc(Cl)cc21`, the call in assay [1], in assay [2], in assay [3], in assay [4], in assay [5] and in assay [6] was inactive. The outcome in assay [7], in assay [8], in assay [9], in assay [10], in assay [12] and in [13] was inactive. Also, the call in [14], in assay [15] and in assay [16] was inactive. Further, the AC50 in assay [11] was 8.54 µM (active).
With `Clc1ccccc1C(c1ccccc1)(c1ccccc1)n1ccnc1`, the outcome in assay [1], in assay [2], in assay [4], in assay [5], in assay [6] and in assay [13] was inactive. Besides, the molecule was classed as inactive in assay [15] and in assay [17]. In addition, the AC50 in assay [3] is 11.1 µM (active); in assay [7] it was 19.1 µM (active); in [8] it was 15 µM (active); in assay [9] it was 11.1 µM (active); in assay [10], 11.1 µM (active); in assay [11] it was 0.589 µM (active). Besides, the AC50 was 11.1 µM (active) in [12], 3 µM (active) in assay [14] and 11.1 µM (active) in assay [16].
Consider `C[C@]12CC[C@@H]3c4ccc(O)cc4CC[C@H]3[C@@H]1CC[C@H]2O`, for which the outcome in assay [2], in assay [3], in assay [4], in assay [5], in assay [6] and in assay [7] was inactive. Besides, the molecule was classed as inactive in [8], in [9], in assay [10], in assay [11], in assay [18] and in assay [19]. For the same molecule, the molecule was called inactive in [12], in assay [13], in [14] and in assay [15]. For the same molecule, the AC50 in [8] is 24.8 µM (active); in [11] it was 7.87 µM (active) and 6.41 µM (active) and 4.84 µM (active); in [14], 27.6 µM (active).
Take `OCCO`: the call in assay [1], in [3], in assay [4], in assay [5], in assay [6] and in [7] was inactive. Also, the molecule was classed as inactive in assay [8], in assay [9], in [10], in assay [11], in assay [18] and in assay [12]. Besides, the call in assay [13], in assay [14] and in assay [15] was inactive. The AC50 in [20] was 51.2 µM (active).
Turning to `CCCCCc1ccc(N)cc1`, the result in [3], in assay [4], in assay [5], in assay [6], in [7] and in assay [8] was inactive. Besides, the result in assay [9], in assay [10], in assay [11], in assay [18], in assay [19] and in [12] was inactive. Further, the outcome in assay [13], in assay [14], in assay [15] and in [16] was inactive. Also, the AC50 is 46 µM (active) in assay [8]; 72.9 µM (active) and 27.4 µM (active) and 21.2 µM (active) in assay [11].
In the case of `Cc1cn([C@H]2C[C@H](N=[N+]=[N-])[C@@H](CO)O2)c(=O)[nH]c1=O`, the call in assay [1], in [2], in [3], in assay [4], in assay [5] and in [6] was inactive. The outcome in assay [7], in assay [8], in [10], in [11], in assay [18] and in assay [19] was inactive. The molecule was classed as inactive in [12], in [13], in [14], in assay [15], in [16] and in assay [17].
